High-throughput results as filed in PubChem BioAssay.
Many of the other results were omitted from the sample, so hits are more common in it than they were.
AmpC inh detg – blocks E. coli AmpC beta-lactamase in detergent assay. P00811. AmpC hydrolysis of nitrocefin, absorbance 480 nm, 0.01% Triton. Potency, µM (highest dose often 114 µM), for inactives: top-dose activity change, negative = inhibition, usual class: inhibitors. hit rate 0.041% among 370,000;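 note: potency is the fitted concentration of half-maximal effect; 0% = no-compound wells and -100% = no-enzyme wells; nearly all actives have a fitted effect of over 25% in size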
Target sequence (P00811 whole entry, looked up): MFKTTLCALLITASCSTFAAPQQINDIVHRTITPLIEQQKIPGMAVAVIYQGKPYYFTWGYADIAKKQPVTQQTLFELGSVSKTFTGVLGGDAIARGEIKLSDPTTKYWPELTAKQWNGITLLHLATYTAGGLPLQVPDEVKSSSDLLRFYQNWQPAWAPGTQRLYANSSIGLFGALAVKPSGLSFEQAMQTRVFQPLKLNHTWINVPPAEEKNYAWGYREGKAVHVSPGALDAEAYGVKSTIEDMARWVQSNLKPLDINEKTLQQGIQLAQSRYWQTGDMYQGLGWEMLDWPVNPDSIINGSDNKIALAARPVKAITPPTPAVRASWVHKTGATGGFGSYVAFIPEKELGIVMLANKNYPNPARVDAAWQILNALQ
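20 mM phosphate pH 7.0 + 0.01% (detergent screen) or 0.0001% Triton X-100; 5.3 nM AmpC reagent; cpd preinc 15 min RT; nitrocefin (800 uM stock) to start; A480 q20 s × 4 min; Activity was normalised to no-enzyme and no-compound control wells.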
AmpC no deterg – AmpC beta-lactamase inhibition without detergent; P00811; AmpC nitrocefin hydrolysis, absorbance 480 nm, 0.0001% Triton; Potency, µM (series often up to 57.1 µM), without a hit: at the top dose activity change, negative = inhibition, most hits filed as inhibitors; hit rate 0.52% among 330,000;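 note: potency is the fitted concentration of half-maximal effect; plate controls were no compound for no effect and no enzyme for full effect; nearly all actives have a fitted effect of over 20% in size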
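AmpC (5.3 nM in the dispensed reagent) in 20 mM phosphate pH 7.0 with 0.01% (detergent screen) or 0.0001% Triton X-100 was preincubated with compounds for 15 min at room temperature. Nitrocefin was then added from an 800 uM solution, and hydrolysis was followed at 480 nm.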
Cycloheximide cs – counter-screen for Shiga toxin inhibitors: cycloheximide protein synthesis inhibition; cell reporter, cycloheximide protein synthesis inhibition counterscreen; max response, %; hit rate 12% among 300,000; in the data active = max response mostly above about 13%, no sharp cut-off; inactive = mostly below about 14%; note: read at 38.3 µM for the half of the compounds with a filed dose; 0% is about no effect
NS1 function inh – inhibitors of influenza NS1 protein function | Potency, µM (series often up to 46.1 µM), for inactives: top-dose activity, positive = more growth | AID 2326 | hit rate 0.4% among 270,000; calls by dose curve; note: potency is the fitted concentration of half-maximal effect; actives are rising curves; nearly all actives have a fitted effect of over 50% in size
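Compounds were scored for reversing the slow growth caused by influenza A NS1 in S. cerevisiae, measured by optical density at 600 nm. Assay medium contained 2% galactose at pH 6.0; NS1-free yeast of the same strain were the positive control.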
Shiga toxin inh – blocks Shiga toxin action in Vero cells | Vero cells, Shiga toxin protein synthesis inhibition reporter | inhibition, % at 38.7 µM | hit rate 9.2% among 290,000; in the data active = inhibition mostly above about 28%, no sharp cut-off; inactive = mostly below about 43%; note: 0% is about no effect
An asterisk follows results filed as active; i = inactive; ? = inconclusive; nt = no result given; + = active, no number. Unless noted, calls come from the whole dose curve; as a rule, active = well fitted curve in the direction sought with a large enough effect; inconclusive = small, poorly fitted or top-dose-only effect, or another doubt; inactive = no such curve, though single readings can be large; an effect the other way counts as inactive or inconclusive.

SMILES	AmpC inh detg	AmpC no deterg	Cycloheximide cs	NS1 function inh	Shiga toxin inh
CCOC(=O)c1cn2c(C)cccc2n1	?	-10%	9	nt	22
CC(C)CCNC(=O)C1C2C=CC3(CN(Cc4ccccc4Cl)C(=O)C13)O2 (stereo unspecified)	?	8.9µM*	-1	7%	-2
O=c1nccc(SCc2ccc(Cl)cc2Cl)[nH]1	-16%	-10%	0	1%	-11
CCOC(=O)N1CCN(C(=O)c2cc(COc3cccc(C(F)(F)F)c3)on2)CC1	-6%	144%	46*	-39%	60*
CCCCn1c(SCc2nc3ccccc3s2)nc2ccccc2c1=O	-15%	-19%	-3	6%	-10
Cc1ccc(NC(=S)N(C)Cc2cn(C)c3ccccc23)cc1	-1%	-34%	-3	1%	-19
Cc1ccc2nc(-c3ccccc3N)[nH]c2c1	3%	-44%	41*	-10%	70
COc1ccc(C(=O)c2coc3ccc(O)c(CN4CCOCC4)c23)cc1	0%	33%	13*	-8%	38*
CC(=O)N/N=C(\C)CCc1ccccc1	?	-10%	-1	nt	10
CC(Oc1ccccc1Br)C(=O)N1CCc2ccccc21 (stereo unspecified)	3%	-15%	51*	-72%	79*
NC(=O)CSc1ncc2c(n1)-c1ccccc1N(Cc1ccc(Cl)cc1)S2(=O)=O	-4%	nt	nt	nt	nt
Cc1ccc(NS(=O)(=O)c2coc(C(N)=O)c2)cc1F	-4%	-22%	3	1%	-6
CC/C(=N\Nc1ccc([N+](=O)[O-])cc1)c1ccccc1	-6%	-49%	8	nt	0
CCOC(=O)CCn1c(=O)c2cccn2c2cccnc21	19%	nt	nt	nt	nt
CCSc1nnc2ccc(-c3cccs3)nn12	?	-4%	11	nt	7
O=C(COc1ccc([N+](=O)[O-])cc1Cl)NCC1CCCO1 (stereo unspecified)	1%	-6%	16*	nt	46*
CC(C)(C)CC(=O)Nc1nnc(-c2cccs2)s1	3%	?	43*	-6%	67*
FC(F)(F)c1nnc2c(Sc3ccc(Cl)cc3)nc3ccccc3n12	5%	-6%	-7	12%	26
O=C(COC(=O)c1cccc(NC(=O)c2ccc(Br)cc2)c1)c1ccc(Cl)cc1	-3%	nt	nt	nt	nt
CCN1CC(CNC(=O)c2ccc3nc(Cc4cccc(Cl)c4)oc3c2)CC1=O (stereo unspecified)	-6%	111%	-1	3%	-12
CCc1nnc(SCC(=O)Nc2cccc(C(F)(F)F)c2)c2cc3oc(C)cc3n12	-6%	nt	nt	nt	nt
O=C(N[C@@H]1c2ccccc2CC[C@@H]1OCc1ccccc1)c1ccc(C(F)(F)F)cc1	nt	-14%	nt	nt	nt
O=C(Nc1ccccc1C(=O)NCCc1ccccc1)c1ccco1	1%	-28%	37*	-63%	44
CCN(CC)S(=O)(=O)c1cc(NC(=O)C2CSC3(C)CCC(=O)N23)ccc1C (stereo unspecified)	-5%	-8%	nt	nt	nt
COc1ccc(C(=O)Nc2nnc(-c3ccco3)s2)cc1	4%	-13%	37*	-10%	72*
SMILES	AmpC inh detg	AmpC no deterg	Cycloheximide cs	NS1 function inh	Shiga toxin inh
CC(C)c1nnc(NC(=O)C2CCN(C(=O)Nc3ccccc3)CC2)s1	1%	-5%	4	-1%	7
CCn1c(SCc2nc3ccccc3[nH]2)nnc1-c1cccs1	0%	1%	2	17%	-7
COc1ccc(-c2cc3ccc(O)c(CN4CCCC4)c3oc2=O)cc1OC	7%	nt	nt	nt	nt
O=C(NCc1ccco1)c1cccs1	3%	-10%	7	-5%	-23
O=C(N/N=C/c1ccc(O)cc1O)NC12CC3CC(CC(C3)C1)C2	1%	-47%	24*	1%	33*
CCC(=O)N1CCc2cc(S(=O)(=O)NC(C(=O)NCc3ccc(F)cc3)C(C)C)ccc21 (stereo unspecified)	-1%	1%	-5	11%	7
CN(C)c1oc(-c2ccccc2F)nc1C#N	-13%	-17%	-4	2%	-11
CCOc1ccc(NC(=O)CN2C(=O)C3CCCN3C2=O)cc1 (stereo unspecified)	?	-3%	15*	-1%	+
O=C(N/N=C/c1cccc(NC(=O)c2ccc(Cl)cc2)c1)c1ccc(O)cc1	?	-51%	60*	-7%	85*
CCOC(=O)Nc1sc2c(c1C#N)CCCC2	-7%	-7%	31*	-17%	74*
Clc1cccc(Cl)c1C1=NOC(c2nnc(-c3ccccc3)o2)C1 (stereo unspecified)	4%	-37%	50*	13%	108*
O=C(Nc1ccc(Br)cn1)c1ccc(Cl)s1	5%	-37%	54*	-44%	84*
COc1ccccc1-n1cc(-c2ccccc2)[nH]c1=S	0%	-30%	5	-7%	-4
CCc1nnc(NC(=O)c2sc3nc4c(cc3c2N)CCCCC4)s1	-6%	-38%	42*	?	46*
COc1ccc(CNC(=O)c2ccc3c(c2)NC(=O)C(C)S3)cc1 (stereo unspecified)	7%	-40%	21*	-4%	37*
Cc1ccc(-c2nnc(Nc3ccc(Br)cc3)c3ccccc23)cc1S(=O)(=O)N1CCOCC1	6%	nt	nt	nt	nt
O=C(c1cccn1-c1nnc(N2CCCC2)s1)N1CCN(c2ccccc2)CC1	0%	nt	nt	nt	nt
COc1ccccc1CNC(=O)COC(=O)Cc1c(F)cccc1Cl	7%	30%	8	-7%	16
Cc1nn(C(C)(C)C)c(OC(=O)c2cccc(F)c2)c1Sc1ccccc1	9%	nt	nt	nt	nt
Cc1nnc(-c2ccccc2)nc1N(C)C	4%	0%	-1	-7%	9
O=Cc1cccn1Cc1ccccc1[N+](=O)[O-]	4%	-17%	33*	21%	13
COc1cc(C)ccc1OCCSc1nc2ccc(NC(=O)c3ccc(F)cc3)cc2s1	12%	nt	nt	nt	nt
CN(C)c1ccc(/C=C2/C(=O)NC(=O)N(CCc3ccc(F)cc3)C2=O)cc1	-9%	-45%	-2	-16%	-9
CCCc1ccc2oc(C(=O)N3CCN(C4CCS(=O)(=O)C4)CC3)c(C)c2c1 (stereo unspecified)	-13%	164%	23*	3%	19
O=C(Nc1ccc2ncccc2c1)c1ccccc1Br	-13%	-27%	38*	-68%	41*
SMILES	AmpC inh detg	AmpC no deterg	Cycloheximide cs	NS1 function inh	Shiga toxin inh
Cc1cc(C)c2c3c(sc2n1)C1(CCSCC1)C(C#N)=C(N)O3	-14%	-24%	18	-15%	29*
Clc1ccc(-c2csc(-c3ccno3)n2)cc1	-6%	-57%	23*	4%	31
Cc1nc(NS(=O)(=O)c2ccccc2)sc1NC(=O)Nc1ccccc1	2%	-40%	-1	8%	17
COc1ccc(S(=O)(=O)N2CCCC2)c(Cl)c1Cl	?	113%	-2	nt	-3
Oc1ccccc1-c1cc(-c2ccco2)[nH]n1	-8%	?	47*	-9%	134*
CC(C)(C)CC(=O)NC(=S)NCCc1ccccc1	6%	-16%	30*	-4%	62
CCOC(=O)/C(=C\C=C\c1ccccc1)NC(=O)c1ccccc1	?	-49%	6	-16%	8
